Experiment in all cases: DAPPL (digital affinity profiling via proximity ligation, sequencing); 10 mM Tris-HCl pH 7.5, 50 mM NaCl, 1 mM DTT, 4% glycerol, room temperature, 30 min; GST-TFs on glutathione beads, 16-mer random dsDNA library, 0.1% formaldehyde crosslink after washing; high values mean tight binding
The target in one test is T1, FLI1 (Homo sapiens, UniProt Q01543 1-452).
T1 sequence: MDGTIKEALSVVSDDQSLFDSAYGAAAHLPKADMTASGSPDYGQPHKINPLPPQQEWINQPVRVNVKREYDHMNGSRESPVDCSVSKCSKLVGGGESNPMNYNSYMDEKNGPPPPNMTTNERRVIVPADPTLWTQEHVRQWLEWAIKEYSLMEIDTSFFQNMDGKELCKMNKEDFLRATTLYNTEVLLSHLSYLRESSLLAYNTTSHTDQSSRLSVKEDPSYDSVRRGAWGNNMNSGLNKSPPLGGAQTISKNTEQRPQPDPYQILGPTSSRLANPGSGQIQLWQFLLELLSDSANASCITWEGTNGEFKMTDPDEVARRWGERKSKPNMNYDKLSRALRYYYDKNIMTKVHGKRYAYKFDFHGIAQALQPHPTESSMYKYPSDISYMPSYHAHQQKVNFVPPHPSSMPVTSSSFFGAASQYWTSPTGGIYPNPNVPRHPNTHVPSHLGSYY
The conditions noted are these: protein: recombinant; tags: N-terminal GST; dsDNA, one strand shown. In outline: (§1)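 Binding signal is each hexamer's read frequency for a factor divided by its frequency in the tag-only sample. The factors were GST-fused human transcription factors from yeast, captured on glutathione beads, DNA-barcoded and pooled with that sample. Pools were incubated with 200 nmole of a random double-stranded 16-mer DNA library in Tris/NaCl/DTT/glycerol buffer at room temperature for 30 min, then washed, crosslinked with 0.1% formaldehyde, proximity-ligated with BsaI/T4 ligase (1 h, 37 °C), PCR-amplified and sequenced on an Illumina NextSeq500.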

Another test addresses T2, ELK1 (Homo sapiens, UniProt P19419 1-428).
T2 sequence: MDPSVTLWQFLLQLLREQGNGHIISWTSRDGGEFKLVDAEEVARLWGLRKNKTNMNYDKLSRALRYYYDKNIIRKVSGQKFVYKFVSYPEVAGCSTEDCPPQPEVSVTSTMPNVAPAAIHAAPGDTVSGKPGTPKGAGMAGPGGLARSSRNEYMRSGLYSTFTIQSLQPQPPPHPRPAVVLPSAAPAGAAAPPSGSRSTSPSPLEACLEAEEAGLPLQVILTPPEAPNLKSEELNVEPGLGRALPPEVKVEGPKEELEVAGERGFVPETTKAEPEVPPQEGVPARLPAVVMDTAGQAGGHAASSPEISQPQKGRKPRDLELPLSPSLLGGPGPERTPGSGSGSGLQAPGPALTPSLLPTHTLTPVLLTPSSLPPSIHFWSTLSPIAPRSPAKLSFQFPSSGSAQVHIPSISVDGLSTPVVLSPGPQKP
Conditions: protein: recombinant; tags: N-terminal GST; dsDNA, one strand shown. In a few lines: as §1

In the next test the target is T3, GABPA (Homo sapiens, UniProt Q06546 1-454).
T3 sequence: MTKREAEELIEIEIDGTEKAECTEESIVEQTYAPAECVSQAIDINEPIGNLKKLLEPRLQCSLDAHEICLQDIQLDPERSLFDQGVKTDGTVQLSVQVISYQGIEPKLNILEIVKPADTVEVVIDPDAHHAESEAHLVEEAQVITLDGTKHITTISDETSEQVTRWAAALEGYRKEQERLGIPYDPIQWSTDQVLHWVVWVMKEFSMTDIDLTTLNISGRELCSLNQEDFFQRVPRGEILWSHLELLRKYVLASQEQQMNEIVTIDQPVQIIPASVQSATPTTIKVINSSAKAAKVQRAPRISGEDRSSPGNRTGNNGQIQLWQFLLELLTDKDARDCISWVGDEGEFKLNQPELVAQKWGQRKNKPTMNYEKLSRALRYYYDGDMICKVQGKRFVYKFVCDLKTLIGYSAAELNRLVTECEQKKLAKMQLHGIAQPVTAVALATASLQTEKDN
Conditions: protein: recombinant; tags: N-terminal GST; dsDNA, one strand shown. In outline:
as §1

Another test deals with T4, ERG (Homo sapiens, UniProt P11308 1-479).
T4 sequence: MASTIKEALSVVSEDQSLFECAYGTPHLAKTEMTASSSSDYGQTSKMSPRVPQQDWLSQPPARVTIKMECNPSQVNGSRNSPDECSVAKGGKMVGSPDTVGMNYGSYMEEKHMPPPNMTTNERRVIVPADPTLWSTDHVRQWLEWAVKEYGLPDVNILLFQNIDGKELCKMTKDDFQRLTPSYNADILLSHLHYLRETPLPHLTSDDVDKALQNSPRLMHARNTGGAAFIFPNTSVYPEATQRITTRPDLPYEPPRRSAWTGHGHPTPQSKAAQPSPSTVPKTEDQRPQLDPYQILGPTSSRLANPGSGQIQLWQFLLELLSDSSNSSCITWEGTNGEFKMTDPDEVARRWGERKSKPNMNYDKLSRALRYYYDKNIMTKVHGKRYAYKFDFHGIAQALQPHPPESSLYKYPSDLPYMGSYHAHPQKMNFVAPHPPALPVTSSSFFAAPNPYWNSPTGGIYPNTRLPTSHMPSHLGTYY
Conditions: protein: recombinant; tags: N-terminal GST; dsDNA, one strand shown. In outline: as §1

The next test deals with ELF1 (Homo sapiens, UniProt P32519 1-619). The conditions noted are these: protein: recombinant; tags: N-terminal GST; dsDNA, one strand shown. In outline:
as §1

The target of the next test is T5, EHF (Homo sapiens, UniProt Q9NZC4 1-300).
T5 sequence: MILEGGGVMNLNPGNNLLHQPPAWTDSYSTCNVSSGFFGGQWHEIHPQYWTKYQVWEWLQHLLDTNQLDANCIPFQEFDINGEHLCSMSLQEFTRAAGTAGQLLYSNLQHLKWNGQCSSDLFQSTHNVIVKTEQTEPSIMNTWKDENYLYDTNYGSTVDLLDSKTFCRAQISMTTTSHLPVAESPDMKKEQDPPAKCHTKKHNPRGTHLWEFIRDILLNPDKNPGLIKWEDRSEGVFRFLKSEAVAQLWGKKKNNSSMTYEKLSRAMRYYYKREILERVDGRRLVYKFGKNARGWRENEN
Conditions: protein: recombinant; tags: N-terminal GST; dsDNA, one strand shown. In outline: as §1

Another test has as its target SPI1 (Homo sapiens, UniProt P17947 1-270). The conditions noted are these: protein: recombinant; tags: N-terminal GST; dsDNA, one strand shown. In outline:
as §1

For the next test, the target named is SPIB (Homo sapiens, UniProt Q01892 1-262). The conditions noted are these: protein: recombinant; tags: N-terminal GST; dsDNA, one strand shown. In outline:
as §1

The target of a further test is T6, ELK3 (Homo sapiens, UniProt P41970 1-407).
T6 sequence: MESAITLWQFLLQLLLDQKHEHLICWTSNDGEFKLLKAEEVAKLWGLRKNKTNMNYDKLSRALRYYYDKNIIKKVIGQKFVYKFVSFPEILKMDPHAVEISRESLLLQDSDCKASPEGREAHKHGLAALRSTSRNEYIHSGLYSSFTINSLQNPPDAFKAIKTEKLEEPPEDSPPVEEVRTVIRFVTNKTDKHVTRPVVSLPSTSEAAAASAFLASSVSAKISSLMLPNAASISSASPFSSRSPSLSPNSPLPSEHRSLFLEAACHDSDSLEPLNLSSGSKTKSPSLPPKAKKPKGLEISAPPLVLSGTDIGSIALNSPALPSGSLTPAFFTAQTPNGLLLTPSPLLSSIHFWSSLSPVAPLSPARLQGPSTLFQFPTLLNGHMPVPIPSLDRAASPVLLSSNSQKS
The conditions noted are these: protein: recombinant; tags: N-terminal GST; dsDNA, one strand shown. In outline:
as §1

The target of the next test is T7, FEV (Homo sapiens, UniProt Q99581 1-238).
T7 sequence: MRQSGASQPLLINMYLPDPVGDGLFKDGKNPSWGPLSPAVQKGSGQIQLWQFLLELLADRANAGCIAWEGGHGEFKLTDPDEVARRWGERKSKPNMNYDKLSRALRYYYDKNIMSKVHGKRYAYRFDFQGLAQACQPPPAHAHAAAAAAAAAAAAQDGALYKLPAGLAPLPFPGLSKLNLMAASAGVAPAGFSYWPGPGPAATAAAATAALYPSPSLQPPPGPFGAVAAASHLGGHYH
Conditions: protein: recombinant; tags: N-terminal GST; dsDNA, one strand shown. In outline:
as §1

The target of a further test is ETV5 (Homo sapiens, UniProt P41161 1-510). The conditions noted are these: protein: recombinant; tags: N-terminal GST; dsDNA, one strand shown. In outline: as §1
Sequence of ETV5 (P41161 whole entry): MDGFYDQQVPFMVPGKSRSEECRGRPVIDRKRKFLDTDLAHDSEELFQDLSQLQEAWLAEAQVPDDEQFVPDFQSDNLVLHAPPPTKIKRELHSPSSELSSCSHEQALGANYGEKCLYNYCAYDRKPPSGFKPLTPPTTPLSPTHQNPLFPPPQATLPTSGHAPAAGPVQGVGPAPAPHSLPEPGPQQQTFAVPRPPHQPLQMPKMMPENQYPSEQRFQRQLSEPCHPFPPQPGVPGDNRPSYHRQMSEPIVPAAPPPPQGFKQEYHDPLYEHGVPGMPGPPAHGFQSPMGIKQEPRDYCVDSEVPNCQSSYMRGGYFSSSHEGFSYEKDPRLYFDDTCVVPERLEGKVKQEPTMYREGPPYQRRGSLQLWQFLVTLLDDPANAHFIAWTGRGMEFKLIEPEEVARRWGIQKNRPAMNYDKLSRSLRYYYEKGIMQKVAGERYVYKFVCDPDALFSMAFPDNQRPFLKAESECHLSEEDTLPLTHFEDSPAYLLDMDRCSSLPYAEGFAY
For another test, the target named is HSF1 (Homo sapiens, UniProt Q00613 1-529). The conditions noted are these: protein: recombinant; tags: N-terminal GST; chain copies: 3; dsDNA, one strand shown. In outline:
as §1

In the next test the target is T8, SPIC (Homo sapiens, UniProt Q8N5J4 1-248).
T8 sequence: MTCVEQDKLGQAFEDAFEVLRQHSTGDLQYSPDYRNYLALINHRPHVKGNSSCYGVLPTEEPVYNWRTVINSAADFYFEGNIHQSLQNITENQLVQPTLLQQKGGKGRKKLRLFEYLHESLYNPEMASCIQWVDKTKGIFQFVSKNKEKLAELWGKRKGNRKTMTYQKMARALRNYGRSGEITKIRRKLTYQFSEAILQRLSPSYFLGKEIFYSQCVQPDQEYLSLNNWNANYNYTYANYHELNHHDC
Conditions: protein: recombinant; tags: N-terminal GST; dsDNA, one strand shown. In outline:
as §1

A further test has as its target ELF4 (Homo sapiens, UniProt Q99607 1-663). The conditions noted are these: protein: recombinant; tags: N-terminal GST; dsDNA, one strand shown. In outline: as §1
A further test deals with T9, ELK4 (Homo sapiens, UniProt P28324-2 1-405).
T9 sequence: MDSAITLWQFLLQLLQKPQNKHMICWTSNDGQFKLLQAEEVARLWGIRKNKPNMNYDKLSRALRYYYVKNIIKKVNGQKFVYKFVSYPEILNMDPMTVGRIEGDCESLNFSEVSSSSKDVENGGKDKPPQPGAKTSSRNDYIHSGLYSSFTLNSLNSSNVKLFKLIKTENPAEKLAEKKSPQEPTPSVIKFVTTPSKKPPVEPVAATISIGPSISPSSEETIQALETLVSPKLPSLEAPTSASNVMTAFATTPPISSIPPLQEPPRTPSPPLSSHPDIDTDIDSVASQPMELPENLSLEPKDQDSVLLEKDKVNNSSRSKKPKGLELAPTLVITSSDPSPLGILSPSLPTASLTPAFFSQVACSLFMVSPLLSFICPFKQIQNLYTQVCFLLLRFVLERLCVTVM
The conditions noted are these: protein: recombinant; tags: N-terminal GST; dsDNA, one strand shown. In a few lines:
as §1

The next test deals with T10, ETV2 (Homo sapiens, UniProt O00321 1-342).
T10 sequence: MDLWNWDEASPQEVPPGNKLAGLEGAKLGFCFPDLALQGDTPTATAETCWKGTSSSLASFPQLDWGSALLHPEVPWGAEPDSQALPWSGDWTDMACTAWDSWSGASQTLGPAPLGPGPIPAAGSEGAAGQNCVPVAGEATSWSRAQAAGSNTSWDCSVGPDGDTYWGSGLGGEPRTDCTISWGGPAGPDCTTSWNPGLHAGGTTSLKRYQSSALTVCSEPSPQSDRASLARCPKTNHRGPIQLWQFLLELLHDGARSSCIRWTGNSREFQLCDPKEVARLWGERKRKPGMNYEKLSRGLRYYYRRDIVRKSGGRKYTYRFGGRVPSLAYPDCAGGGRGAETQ
Conditions: protein: recombinant; tags: N-terminal GST; dsDNA, one strand shown. In a few lines:
as §1

The target of the next test is T11, ELF3 (Homo sapiens, UniProt P78545 1-371).
T11 sequence: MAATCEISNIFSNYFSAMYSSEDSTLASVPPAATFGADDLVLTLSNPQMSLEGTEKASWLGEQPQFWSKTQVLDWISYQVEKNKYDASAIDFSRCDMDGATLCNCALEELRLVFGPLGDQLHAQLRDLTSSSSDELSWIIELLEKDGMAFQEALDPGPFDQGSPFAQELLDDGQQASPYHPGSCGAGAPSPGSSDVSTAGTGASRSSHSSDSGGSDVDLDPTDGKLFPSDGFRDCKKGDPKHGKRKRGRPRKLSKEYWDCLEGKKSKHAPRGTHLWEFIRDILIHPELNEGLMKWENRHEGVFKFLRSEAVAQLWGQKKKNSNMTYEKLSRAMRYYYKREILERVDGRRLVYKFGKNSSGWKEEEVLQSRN
Conditions: protein: recombinant; tags: N-terminal GST; dsDNA, one strand shown. In a few lines:
as §1

The target of another test is CRX (Homo sapiens, UniProt O43186 1-299). Conditions: protein: recombinant; tags: N-terminal GST; dsDNA, one strand shown. In a few lines: as §1
Sequence of CRX (O43186 whole entry): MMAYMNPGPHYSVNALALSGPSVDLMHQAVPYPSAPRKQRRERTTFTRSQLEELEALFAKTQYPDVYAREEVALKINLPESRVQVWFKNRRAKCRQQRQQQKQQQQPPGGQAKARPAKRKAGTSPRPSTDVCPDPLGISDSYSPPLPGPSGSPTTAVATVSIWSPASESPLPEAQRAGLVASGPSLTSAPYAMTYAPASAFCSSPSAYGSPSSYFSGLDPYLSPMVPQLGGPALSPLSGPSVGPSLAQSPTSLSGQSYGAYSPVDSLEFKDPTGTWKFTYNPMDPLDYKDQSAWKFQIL
The target of another test is ETV1 (Homo sapiens, UniProt P50549 1-477). The conditions noted are these: protein: recombinant; tags: N-terminal GST; dsDNA, one strand shown. In outline:
as §1

Sequence of ELF4 (Q99607 whole entry): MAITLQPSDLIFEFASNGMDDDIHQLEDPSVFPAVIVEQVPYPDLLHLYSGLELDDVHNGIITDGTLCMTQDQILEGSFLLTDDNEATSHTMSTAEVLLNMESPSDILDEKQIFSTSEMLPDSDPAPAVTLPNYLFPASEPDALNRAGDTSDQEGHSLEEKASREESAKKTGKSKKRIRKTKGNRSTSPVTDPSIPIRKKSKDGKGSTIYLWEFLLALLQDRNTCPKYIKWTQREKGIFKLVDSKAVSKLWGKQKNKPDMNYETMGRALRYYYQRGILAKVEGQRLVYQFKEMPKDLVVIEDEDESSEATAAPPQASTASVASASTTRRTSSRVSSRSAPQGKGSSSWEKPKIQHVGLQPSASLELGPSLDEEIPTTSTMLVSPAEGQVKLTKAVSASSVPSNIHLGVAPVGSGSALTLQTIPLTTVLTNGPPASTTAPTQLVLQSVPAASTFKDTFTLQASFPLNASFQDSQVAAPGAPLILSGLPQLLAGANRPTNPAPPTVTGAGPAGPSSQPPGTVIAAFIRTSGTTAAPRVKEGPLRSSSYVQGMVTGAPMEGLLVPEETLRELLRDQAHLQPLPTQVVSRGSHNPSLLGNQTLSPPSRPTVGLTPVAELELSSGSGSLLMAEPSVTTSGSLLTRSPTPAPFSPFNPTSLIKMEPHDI
Sequence of ELF1 (P32519 whole entry): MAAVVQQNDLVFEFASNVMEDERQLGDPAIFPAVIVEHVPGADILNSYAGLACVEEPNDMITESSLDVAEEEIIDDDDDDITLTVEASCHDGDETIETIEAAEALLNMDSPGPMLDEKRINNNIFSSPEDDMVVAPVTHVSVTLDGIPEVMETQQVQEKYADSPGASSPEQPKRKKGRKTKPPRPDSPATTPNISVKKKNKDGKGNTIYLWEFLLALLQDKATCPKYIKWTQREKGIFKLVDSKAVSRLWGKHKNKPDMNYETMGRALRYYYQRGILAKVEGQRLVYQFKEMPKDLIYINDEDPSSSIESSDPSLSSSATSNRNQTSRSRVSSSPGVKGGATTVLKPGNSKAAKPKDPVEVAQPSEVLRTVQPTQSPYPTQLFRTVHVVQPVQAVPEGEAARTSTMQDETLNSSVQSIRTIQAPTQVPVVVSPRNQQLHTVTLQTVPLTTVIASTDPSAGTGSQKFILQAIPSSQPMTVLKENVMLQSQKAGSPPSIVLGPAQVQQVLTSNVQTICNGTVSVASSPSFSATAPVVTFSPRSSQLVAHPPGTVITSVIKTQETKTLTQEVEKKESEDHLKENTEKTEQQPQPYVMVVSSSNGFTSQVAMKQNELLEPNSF
Sequence of SPIB (Q01892 whole entry): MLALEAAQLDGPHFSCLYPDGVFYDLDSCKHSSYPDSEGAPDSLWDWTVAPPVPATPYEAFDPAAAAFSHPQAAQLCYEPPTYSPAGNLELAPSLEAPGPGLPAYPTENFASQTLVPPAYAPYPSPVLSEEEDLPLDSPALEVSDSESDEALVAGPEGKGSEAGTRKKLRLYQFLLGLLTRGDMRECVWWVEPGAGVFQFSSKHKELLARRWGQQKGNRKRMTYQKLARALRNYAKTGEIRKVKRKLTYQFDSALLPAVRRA
Sequence of HSF1 (Q00613 whole entry): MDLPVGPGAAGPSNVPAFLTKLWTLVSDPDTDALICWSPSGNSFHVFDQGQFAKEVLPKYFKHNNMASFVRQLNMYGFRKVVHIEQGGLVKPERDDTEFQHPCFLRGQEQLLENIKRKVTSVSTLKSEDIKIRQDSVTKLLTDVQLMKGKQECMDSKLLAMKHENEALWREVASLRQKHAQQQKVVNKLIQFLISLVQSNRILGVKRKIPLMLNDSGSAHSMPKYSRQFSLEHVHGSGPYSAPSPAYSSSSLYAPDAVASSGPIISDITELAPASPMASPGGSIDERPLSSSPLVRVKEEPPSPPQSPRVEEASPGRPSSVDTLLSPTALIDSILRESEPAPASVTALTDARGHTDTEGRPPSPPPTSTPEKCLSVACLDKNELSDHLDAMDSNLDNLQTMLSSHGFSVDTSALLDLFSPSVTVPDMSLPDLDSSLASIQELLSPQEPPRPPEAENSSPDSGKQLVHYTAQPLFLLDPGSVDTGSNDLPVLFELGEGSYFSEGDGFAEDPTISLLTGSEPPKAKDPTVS
Sequence of ETV1 (P50549 whole entry): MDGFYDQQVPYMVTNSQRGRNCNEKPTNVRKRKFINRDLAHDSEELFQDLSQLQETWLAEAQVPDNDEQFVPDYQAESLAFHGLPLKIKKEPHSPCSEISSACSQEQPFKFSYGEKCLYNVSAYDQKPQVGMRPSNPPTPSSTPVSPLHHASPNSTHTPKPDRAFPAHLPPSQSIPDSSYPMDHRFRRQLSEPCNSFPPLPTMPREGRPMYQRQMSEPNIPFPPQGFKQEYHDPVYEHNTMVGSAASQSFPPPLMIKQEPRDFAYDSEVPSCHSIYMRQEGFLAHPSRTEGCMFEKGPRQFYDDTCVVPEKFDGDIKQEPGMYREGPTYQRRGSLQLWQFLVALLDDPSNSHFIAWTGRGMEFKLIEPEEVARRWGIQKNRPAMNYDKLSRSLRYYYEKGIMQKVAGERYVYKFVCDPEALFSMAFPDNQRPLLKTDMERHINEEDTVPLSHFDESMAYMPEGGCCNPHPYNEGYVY

As to CGTCTA, the binding signal with FLI1 is 1.15 fold enrichment (6-mer frequency, TF over GST control); in the test with ELK1 it was 1.26 fold enrichment (6-mer frequency, TF over GST control); with GABPA it was 1.31 fold enrichment (6-mer frequency, TF over GST control); with ERG, 1.37 fold enrichment (6-mer frequency, TF over GST control); with ELF1, 1.31 fold enrichment (6-mer frequency, TF over GST control); with EHF, 1.27 fold enrichment (6-mer frequency, TF over GST control). Besides, the binding signal in the test with SPI1 was 1.25 fold enrichment (6-mer frequency, TF over GST control); with SPIB, 1.37 fold enrichment (6-mer frequency, TF over GST control); with ELK3, 1.25 fold enrichment (6-mer frequency, TF over GST control); with FEV, 1.24 fold enrichment (6-mer frequency, TF over GST control); with ETV5 it was 1.31 fold enrichment (6-mer frequency, TF over GST control); in the test with HSF1, 1.52 fold enrichment (6-mer frequency, TF over GST control). Further, the binding signal with SPIC is 1.16 fold enrichment (6-mer frequency, TF over GST control); in the test with ELF4 it was 1.4 fold enrichment (6-mer frequency, TF over GST control); with ELK4, 1.34 fold enrichment (6-mer frequency, TF over GST control); with ETV2, 1.29 fold enrichment (6-mer frequency, TF over GST control); with ELF3 it was 1.29 fold enrichment (6-mer frequency, TF over GST control); with CRX, 1.28 fold enrichment (6-mer frequency, TF over GST control). For the same sequence, the binding signal with ETV1 is 1.36 fold enrichment (6-mer frequency, TF over GST control).

The record behind these values is paper PMC7862700, “An all-to-all approach to the identification of sequence-specific readers for epigenetic DNA modifications on cytosine”.
